Compound activity deposited in PubChem BioAssay by several laboratories.
This is a sample that favours compounds with a hit; in the whole collection about 3.5% have one here.
BoNT F protease: blocks Botulinum neurotoxin F light chain protease; Multiplex microsphere protease cleavage assay, flow cytometry; inhibition, % at 10 µM; 360,000 compounds, 0.22% hits; in the data active = inhibition above about 35%, passing the limit was not always enough; inconclusive = no clear call, values can overlap the other calls; note: plate controls were buffer without enzyme for full effect and enzyme alone for no effect
BH1578 lux ind: quorum light induction in luxS cqsA deficient V. cholerae; V. cholerae BH1578 lux reporter, luminescence, 6 h; activation, % at 18.7 µM; 350,000 compounds, 0.16% hits; AID 588436; in the data active = activation mostly above about 9.7%, no sharp cut-off; inconclusive = no clear call, values can overlap the other calls; inactive = mostly below about 3.7%
Anthrax LF inh2: anthrax lethal factor protease inhibition; P15917; multiplex microsphere protease cleavage assay, LF; inhibition, % at 10 µM; 360,000 compounds, 0.12% hits; AID 588501; note: plate controls were buffer without enzyme for full effect and enzyme alone for no effect
Target sequence (P15917 whole entry, looked up): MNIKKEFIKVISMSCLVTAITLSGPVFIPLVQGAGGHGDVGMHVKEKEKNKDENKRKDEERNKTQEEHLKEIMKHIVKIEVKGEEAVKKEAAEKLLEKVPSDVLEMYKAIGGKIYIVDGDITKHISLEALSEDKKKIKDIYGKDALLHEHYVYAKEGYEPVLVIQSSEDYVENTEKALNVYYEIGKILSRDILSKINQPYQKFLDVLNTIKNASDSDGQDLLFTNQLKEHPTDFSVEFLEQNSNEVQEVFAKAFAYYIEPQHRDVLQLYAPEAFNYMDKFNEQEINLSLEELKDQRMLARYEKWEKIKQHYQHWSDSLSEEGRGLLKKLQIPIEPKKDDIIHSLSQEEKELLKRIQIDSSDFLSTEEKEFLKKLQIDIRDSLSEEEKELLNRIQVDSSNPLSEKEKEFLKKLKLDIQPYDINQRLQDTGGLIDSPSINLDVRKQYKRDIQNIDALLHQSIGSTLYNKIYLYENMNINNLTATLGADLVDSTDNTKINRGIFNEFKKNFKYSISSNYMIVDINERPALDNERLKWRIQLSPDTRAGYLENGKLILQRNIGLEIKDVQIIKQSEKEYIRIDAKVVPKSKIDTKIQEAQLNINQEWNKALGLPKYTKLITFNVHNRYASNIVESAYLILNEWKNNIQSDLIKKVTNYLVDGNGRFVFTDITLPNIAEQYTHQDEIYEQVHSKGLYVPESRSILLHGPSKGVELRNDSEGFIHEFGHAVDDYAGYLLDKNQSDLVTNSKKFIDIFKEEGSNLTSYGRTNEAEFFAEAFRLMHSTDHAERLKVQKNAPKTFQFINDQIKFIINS
BoNT A protease: inhibitors of Botulinum neurotoxin A light chain protease. multiplex microsphere protease substrate cleavage, flow cytometry. inhibition, % at 10 µM. 360,000 compounds, 0.17% hits; note: plate controls were buffer without enzyme for full effect and enzyme alone for no effect
Bead autofluor: counter-screen for toxin protease inhibitors: compound fluorescence. fluorescence intensity (concentration not given with the values). 360,000 compounds, 3.1% hits. compound autofluorescence counterscreen, microsphere flow cytometry; stronger effect = higher value; in the data active = fluorescence intensity above about 16000; inconclusive = no clear call, values can overlap the other calls
* hit, by the source's call; i = inactive; u = inconclusive; x = no result given. Cut-off read from the data, not from the text of the source, unless noted: active = inhibition above about 30%; inconclusive = no clear call, values can overlap the other calls; inactive = below that.

SMILES | BoNT F protease | BH1578 lux ind | Anthrax LF inh2 | BoNT A protease | Bead autofluor
Cc1cccc(OCc2nnc(SCC(=O)N(C(C)C)C(C)C)n2Cc2ccco2)c1C | 3 | 0 | 0 | 0 | 16236*
Cc1ccnc(SCC(=O)c2ccc(Br)cc2)c1C#N | -2 | 0 | -1 | 1 | 2042
CC(C)c1[nH]nc2c1C(c1cccnc1)C(C#N)=C(N)O2 (configuration not stated) | -1 | i | 0 | -1 | 19924*
COc1ccc(/C=C2/N=C3CCCCCN3C2=O)cc1 | -10 | -1 | 1 | 0 | 3350
CC1=Nc2ccccc2/C1=C\c1nc(-c2ccccc2)oc1O | -120 | -4 | -26 | 21 | 2897
O=C(C1CN(C(=O)c2cc3ccccc3o2)c2ccccc2O1)N1CCCCC1 (configuration not stated) | -10 | i | -2 | 0 | 3266
O=C(O)c1ccc2c(c1)C(=O)N(C(Cc1ccc(O)cc1)C(=O)O)C2=O (configuration not stated) | 2 | -5 | -2 | 3 | 21507*
Cc1ccc(OC(C)C(=O)Nc2ccc(S(=O)(=O)Nc3cc(C)on3)cc2)cc1 (configuration not stated) | 6 | i | -19 | u | 21520*
CC(C)NC(=O)N(C)C[C@H]1Oc2ccc(NS(=O)(=O)c3ccc(F)cc3)cc2C(=O)N([C@H](C)CO)C[C@@H]1C | -6 | i | -2 | 0 | 4025
COc1ccc(-c2cc(C(=O)Nc3ccc(S(=O)(=O)Nc4onc(C)c4C)cc3)c3ccccc3n2)cc1 | 8 | 0 | -4 | 0 | 4629
COc1cccc(C(C)(O)c2nc(-c3ccoc3)cs2)c1 (configuration not stated) | -3 | 1 | -6 | 0 | 4264
Brc1ccc(-c2nn3c(-c4ccco4)nnc3s2)o1 | 3 | i | -2 | u | 22193*
Cc1cccc(N(CC(=O)N2CCOCC2)S(C)(=O)=O)c1C | 2 | i | 6 | 1 | 5239
COc1ccc(CCNC(=O)COC(=O)c2ccccn2)cc1 | 7 | -3 | 1 | 0 | 3925
CC(C)N1CCC1(C)C(=O)Nc1cc(-c2ccccc2)nn1C (configuration not stated) | 2 | i | 1 | 0 | 3114
CO/N=C(\c1ccccc1)c1cccnc1 | 56* | i | -1 | 0 | 4201
CCOc1cc(/C=N\NC(=O)c2ccc(C)nc2)cc([N+](=O)[O-])c1O | -6 | -2 | -1 | -2 | 19947*
CCOC(=O)Cc1nc(-c2cccc(C(F)(F)F)c2)no1 | -1 | i | 4 | -2 | 4644
COc1c2c(cc3ccc(=O)oc13)CCO2 | 11 | i | 15 | 0 | 3659
CCOC(=O)CC/C(=N\NC(N)=O)c1ccc(OC)c(Cl)c1 | -6 | 0 | 1 | 0 | 3082
O=C(O)C1C2CCCCC2=C2CCCCC2C1C(=O)O (configuration not stated) | 3 | i | 0 | u | 18813*
Cc1ccc(C(O)c2ccncc2)cc1 (configuration not stated) | 9 | -1 | -13 | 8 | 17116*
O=C(CSc1ncnc2c1oc1ccccc12)Nc1cccc(C(F)(F)F)c1 | -5 | 0 | -4 | -1 | 5628
NC(=S)NC(=O)c1ccccc1 | 3 | -6 | -4 | -2 | 3279
CCOC(=O)N1CCN(C(=O)c2cc(C)c3c(C)nn(-c4ccccc4)c3n2)CC1 | -1 | 3 | 1 | -1 | 23022*
SMILES | BoNT F protease | BH1578 lux ind | Anthrax LF inh2 | BoNT A protease | Bead autofluor
CCCOC(=O)c1ccc(NC(=O)c2ccoc2C)cc1 | 1 | -3 | 2 | -1 | 3398
COc1ccc(C2OC(=O)CC2C(=O)NC2CCCCCC2)cc1OC (configuration not stated) | -7 | i | -2 | -6 | 22084*
COCCn1c(SCC#N)nnc1-c1ccccc1O | -6 | 1 | -6 | -3 | 20776*
COc1ccc(CC(NC(C)=O)C(=O)NC2CCN(C(=O)Nc3ccccc3Cl)CC2)cc1OC (configuration not stated) | -14 | i | 2 | -1 | 4418
COC(=O)[C@H](CC(C)C)NC(=O)NC1CCCCC1C (some centres not stated) | 6 | i | -17 | 4 | 17745*
CCCC(C)c1nnc(NC(=O)c2cc(C(=O)OC)cc([N+](=O)[O-])c2)s1 (configuration not stated) | -2 | 0 | 0 | u | 16199*
Cc1ccc(NC(=O)CSc2nnc(-c3ccccc3C)o2)cc1C | x | 0 | x | x | x
O=C(CCS(=O)(=O)c1cccs1)Nc1ccc(C(=O)NCc2cccs2)cc1 | 0 | 0 | 1 | 1 | 22948*
CCOC(=O)N1CCN(c2nc(-c3ccco3)cc(C(F)(F)F)n2)CC1 | 2 | i | -7 | 2 | 8698
COC(=O)C1CCN(C2CN(Cc3ccccc3)S(=O)(=O)C2)CC1 (configuration not stated) | -8 | x | -4 | 0 | 6050
COc1ccccc1CN1C(=O)CN(C2CCCC2)C(=O)C1c1ccc(F)cc1 (configuration not stated) | -1 | 0 | -9 | u | 16593*
CN1CCN(c2ccc([N+](=O)[O-])c(N/N=C3\CN4CCC3CC4)c2)CC1 | -4 | i | -2 | -1 | 20912*
N#CCCN(CCCN1CCOCC1)CN1C(=O)c2ccccc2C1=O | -1 | 0 | 10 | 0 | 3542
Cc1ccc(Oc2coc3cc(OC(=O)c4cccs4)ccc3c2=O)cc1 | -4 | i | -2 | 1 | 16461*
O=C(CSc1nc2ccccc2s1)c1cc2ccccc2o1 | -1 | -1 | -2 | 1 | 23696*
COc1ccc(CN2C[C@@H](CO)O[C@@H](n3cnc4c(NC5CCC5)ncnc43)C2)cc1 | -3 | 0 | -11 | 0 | 3820
O=C1CCN(Cl)C(=O)N1Cl | 3 | x | 1 | -1 | 6154
COc1cc(C(=O)Nc2ccc(OCC(=O)N3CCOCC3)cc2C)cc(OC)c1OC | 12 | -4 | -4 | 0 | 3530
CSc1ccccc1-n1nnnc1SCC(=O)Nc1ccccc1C | -1 | i | 0 | 0 | 20932*
CCCn1c(COc2ccccc2)nc2ccccc21 | 42* | 0 | -2 | 6 | 3009
Cn1cccc1/C=N/NC(=O)Cc1cccs1 | u | i | 43* | -1 | 3872
COc1ccc(NC(=O)N(C)C[C@H]2Oc3c(NC(=O)c4nc5ccccc5s4)cccc3C(=O)N([C@@H](C)CO)C[C@H]2C)cc1 | -2 | -2 | 3 | -1 | 4461
Cc1noc(NS(=O)(=O)c2ccc(NC(=O)CSc3nc4c(cc3C#N)CCCCC4)cc2)c1C | -7 | 0 | -2 | -3 | 24886*
CCCC(C(=O)NC1CCCC1)N(C(=O)Cn1nnc(-c2ccc(C)o2)n1)C1CCCC1 (configuration not stated) | -6 | 1 | -1 | -4 | 25114*
O=C(CSc1nc2ccccc2s1)Nc1cc(S(=O)(=O)N2CCOCC2)ccc1O | -4 | 0 | -1 | 0 | 2480
CCC(C)NC(=O)C1CCN(c2nc(C)cc(C)n2)CC1 (configuration not stated) | 3 | 0 | -4 | 2 | 8329
O=C1NC(=O)C2(Cc3ccccc3N3CCCC32)C(=O)N1c1ccccc1 (configuration not stated) | -5 | 5 | -1 | 1 | 3927
O=C(Cc1ccccc1)Nc1ccc(N2CCN(Cc3ccccc3F)CC2)cc1 | 6 | 0 | -12 | u | 17943*
